Details in all cases: mRNA level, 48 h; actives raise or lower the signal
Read-out in assay [1]: Insulin-like growth factor-binding protein 1 (IGFBP1), IGFBP1 (gene 3484)
Put plainly: LTEA_HepaRG_IGFBP1: Life Technologies and Expression Analysis (LTEA) Assay for Insulin-like growth factor-binding protein 1 (IGFBP1) using HepaRG (AID 2283508). The gist of the method:
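Differentiated human HepaRG cells in serum-free induction medium were exposed in duplicate for 48 h to eight concentrations, top 100 uM with half-log dilutions, in 0.5% DMSO. Transcript levels came from qRT-PCR normalised to ACTB, GAPDH and POLR2A, fitted bidirectionally against DMSO.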

Read-out in assay [2]: Interleukin 6 (IL6), IL6 (gene 3569)
Put plainly: LTEA_HepaRG_IL6: Life Technologies and Expression Analysis (LTEA) Assay for Interleukin 6 (IL6) using HepaRG (AID 2283509). In short, it runs like this: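 HepaRG cells exposed in duplicate for 48 h to eight half-log concentrations, top 100 uM, in 0.5% DMSO serum-free induction medium. mRNA measured by qRT-PCR, normalized to ACTB, GAPDH and POLR2A. Bidirectional fit versus DMSO.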

Read-out in assay [3]: Interleukin 6 Receptor (IL6R), IL6R (gene 3570)
Put plainly: LTEA_HepaRG_IL6R: Life Technologies and Expression Analysis (LTEA) Assay for Interleukin 6 Receptor (IL6R) using HepaRG (AID 2283510).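 On AC50: TaqMan qRT-PCR signal normalized to ACTB GAPDH and POLR2A housekeeping genes.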 The gist of the method:
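Concentration-response in human liver HepaRG cells: eight concentrations from 100 uM downward by half-logs, 48 h exposure, 0.5% DMSO vehicle. IL6R mRNA change measured by qRT-PCR and fitted in both directions relative to vehicle.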

Read-out in assay [4]: Potassium channel subfamily K member 1 (KCNK1), KCNK1 (gene 3775)
Kind of assay: LTEA_HepaRG_KCNK1: Life Technologies and Expression Analysis (LTEA) Assay for Potassium channel subfamily K member 1 (KCNK1) using HepaRG (AID 2283511). The gist of the method:
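Differentiated HepaRG cells, 48 h exposure in serum-free induction medium with 0.5% DMSO; 8 concentrations, half-log from 100 uM, duplicate. KCNK1 mRNA by qRT-PCR, normalized to ACTB, GAPDH, POLR2A; bidirectional fit vs DMSO.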

Read-out in assay [5]: Keratin 19 (KRT19), KRT19 (gene 3880)
Kind of assay: LTEA_HepaRG_KRT19: Life Technologies and Expression Analysis (LTEA) Assay for Keratin 19 (KRT19) using HepaRG (AID 2283512). In short, it runs like this: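 Differentiated human HepaRG cells, plated 48 h, were exposed in duplicate for 48 h in serum-free induction medium to eight half-log concentrations up to 100 uM in 0.5% DMSO. KRT19 mRNA was quantified by qRT-PCR, normalized to ACTB, GAPDH and POLR2A, and fitted bidirectionally versus DMSO.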

Read-out in assay [6]: JUN Transcription Factor, JUN (gene 3725)
Kind of assay: LTEA_HepaRG_JUN: Life Technologies and Expression Analysis (LTEA) Assay for JUN Transcription Factor using HepaRG (AID 2283513). In short, it runs like this:
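Human HepaRG liver cells receive test chemicals in 0.5% DMSO for 48 h across an eight-point range topping at 100 uM. Expression changes in JUN are scored in both directions against the DMSO vehicle.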

Read-out in assay [7]: Lipase C (LIPC), LIPC (gene 3990)
Put plainly: LTEA_HepaRG_LIPC: Life Technologies and Expression Analysis (LTEA) Assay for Lipase C (LIPC) using HepaRG (AID 2283514). In short, it runs like this: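 HepaRG cells, 48 h after plating, treated in duplicate for 48 h in serum-free induction medium over 8 half-log concentrations from 100 uM, 0.5% DMSO. LIPC mRNA by TaqMan qRT-PCR normalized to ACTB/GAPDH/POLR2A; bidirectional fit versus DMSO.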

Read-out in assay [8]: Lipoprotein lipase (LPL), LPL (gene 4023)
Kind of assay: LTEA_HepaRG_LPL: Life Technologies and Expression Analysis (LTEA) Assay for Lipoprotein lipase (LPL) using HepaRG (AID 2283515). In short, it runs like this: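 Differentiated HepaRG cells, plated 48 h, then exposed 48 h in serum-free induction medium to 8 concentrations (top 100 uM, half-log steps) in 0.5% DMSO, duplicate. LPL mRNA measured by qRT-PCR, normalized to ACTB, GAPDH and POLR2A.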

Read-out in assay [9]: MicroRNA 122 (MIR122), gene 406906
Kind of assay: LTEA_HepaRG_MIR122: Life Technologies and Expression Analysis (LTEA) Assay for MicroRNA 122 (MIR122) using HepaRG (AID 2283516). Further: the transcript read is the microRNA miR-122. The gist of the method:
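HepaRG, 48 h exposure, 8-pt half-log from 100 uM, 0.5% DMSO; TaqMan qRT-PCR; bidirectional fit vs DMSO.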

Read-out in assay [10]: matrix metalloproteinase-10 (MMP10), MMP10 (gene 4319)
Put plainly: LTEA_HepaRG_MMP10: Life Technologies and Expression Analysis (LTEA) Assay for matrix metalloproteinase-10 (MMP10) using HepaRG (AID 2283517). The gist of the method: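 Differentiated HepaRG cells in serum-free induction medium exposed 48 h in duplicate to 8-point half-log series up to 100 uM in 0.5% DMSO. mRNA quantified by qRT-PCR, normalised to ACTB, GAPDH, POLR2A; bidirectional fit versus DMSO.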

Read-out in a further assay: MYC, MYC (gene 4609)
Put plainly: LTEA_HepaRG_MYC: Life Technologies and Expression Analysis (LTEA) Assay for MYC using HepaRG (AID 2283518). The gist of the method:
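Differentiated human HepaRG cells, plated 48 h then switched to serum-free induction medium, were exposed in duplicate for 48 h to 8-point half-log series up to 100 uM in 0.5% DMSO. MYC mRNA measured by qRT-PCR, normalized to ACTB/GAPDH/POLR2A.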

Read-out in assay [11]: matrix metalloproteinase-3 (MMP3), MMP3 (gene 4314)
Put plainly: LTEA_HepaRG_MMP3: Life Technologies and Expression Analysis (LTEA) Assay for matrix metalloproteinase-3 (MMP3) using HepaRG (AID 2283519). In short, it runs like this: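 HepaRG cells (~100,000/well) in serum-free induction medium were dosed in duplicate for 48 h with an 8-point half-log series from 100 uM, 0.5% DMSO. MMP3 mRNA was quantified by Fluidigm TaqMan qRT-PCR, normalized to three housekeeping genes.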

Read-out in assay [12]: Paternally Expressed 10 (PEG10), PEG10 (gene 23089)
Kind of assay: LTEA_HepaRG_PEG10: Life Technologies and Expression Analysis (LTEA) Assay for Paternally Expressed 10 (PEG10) using HepaRG (AID 2283520). In short, it runs like this:
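Chemicals tested on HepaRG cells for 48 h, highest concentration 100 uM. PEG10 expression assessed by qRT-PCR relative to DMSO control.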

Read-out in assay [13]: Nuclear factor NF-kappa-B p105 subunit (Homo sapiens) (UniProt P19838)
Kind of assay: LTEA_HepaRG_NFKB1: Life Technologies and Expression Analysis (LTEA) Assay for Nuclear Factor Kappa B Subunit 1 (NFKB1) using HepaRG (AID 2283521).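 Further: TaqMan qRT-PCR transcript normalised to ACTB GAPDH and POLR2A housekeeping genes.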 The gist of the method:
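Differentiated human HepaRG cells were exposed for 48 h in serum-free induction medium to eight concentrations (top 100 uM, half-log steps, 0.5% DMSO), in duplicate. NFKB1 mRNA was measured by TaqMan qRT-PCR, normalized to ACTB/GAPDH/POLR2A, and fitted bidirectionally against DMSO.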

Read-out in assay [14]: Protein phosphatase 2A (PPP2R4), PTPA (gene 5524)
Put plainly: LTEA_HepaRG_PPP2R4: Life Technologies and Expression Analysis (LTEA) Assay for Protein phosphatase 2A (PPP2R4) using HepaRG (AID 2283522). In short, it runs like this:
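Gene-expression endpoint in HepaRG hepatic cells: 48 h treatment across eight half-log concentrations up to 100 uM in 0.5% DMSO. PPP2R4 mRNA by qRT-PCR, normalized to three endogenous control genes.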

Read-out in assay [15]: Phosphatase and tensin (PTEN), PTEN (gene 5728)
Kind of assay: LTEA_HepaRG_PTEN: Life Technologies and Expression Analysis (LTEA) Assay for Phosphatase and tensin (PTEN) using HepaRG (AID 2283523). In short, it runs like this:
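HepaRG cells, 48 h after plating, exposed in duplicate for 48 h in serum-free induction medium to 8 half-log concentrations up to 100 uM (0.5% DMSO). PTEN mRNA by qRT-PCR, normalized to ACTB, GAPDH, POLR2A; bidirectional fit versus DMSO.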

Read-out in assay [16]: solute carrier (SLC22A1), SLC22A1 (gene 6580)
Kind of assay: LTEA_HepaRG_SLC22A1: Life Technologies and Expression Analysis (LTEA) Assay for solute carrier (SLC22A1) using HepaRG (AID 2283524). In short, it runs like this: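 Differentiated human HepaRG cells in serum-free induction medium, exposed 48 h in duplicate to 8-point half-log series from 100 µM top in 0.5% DMSO. SLC22A1 mRNA by TaqMan qRT-PCR normalized to ACTB, GAPDH, POLR2A; bidirectional fit versus DMSO.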

Read-out in assay [17]: Pyruvate Dehydrogenase Kinase 4 (PDK4), PDK4 (gene 5166)
Put plainly: LTEA_HepaRG_PDK4: Life Technologies and Expression Analysis (LTEA) Assay for Pyruvate Dehydrogenase Kinase 4 (PDK4) using HepaRG (AID 2283525). The gist of the method:
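HepaRG cells plated 48 h, then switched to serum-free induction medium and exposed in duplicate for 48 h to 8 half-log concentrations from 100 uM in 0.5% DMSO. PDK4 mRNA measured by qRT-PCR, normalized to ACTB, GAPDH and POLR2A; bidirectional fit versus DMSO.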

Read-out in assay [18]: NAD(P)H dehydrogenase [quinone] 1 (NQO1), NQO1 (gene 1728)
Kind of assay: LTEA_HepaRG_NQO1: Life Technologies and Expression Analysis (LTEA) Assay for NAD(P)H dehydrogenase [quinone] 1 (NQO1) using HepaRG (AID 2283526). In short, it runs like this:
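Human HepaRG hepatic cells received chemicals for 48 h in serum-free induction medium with 0.5% DMSO, up to 100 uM. Expression was assessed by TaqMan qRT-PCR against housekeeping controls and fitted bidirectionally against DMSO.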

Active and inactive are the calls of the source. How the source made its calls: active means hit-call score of the fitted dose curve at least 0.9, where 1 is the maximum; inactive means score below 0.9.

Sequence of Nuclear factor NF-kappa-B p105 subunit (Homo sapiens) (P19838 whole entry, looked up): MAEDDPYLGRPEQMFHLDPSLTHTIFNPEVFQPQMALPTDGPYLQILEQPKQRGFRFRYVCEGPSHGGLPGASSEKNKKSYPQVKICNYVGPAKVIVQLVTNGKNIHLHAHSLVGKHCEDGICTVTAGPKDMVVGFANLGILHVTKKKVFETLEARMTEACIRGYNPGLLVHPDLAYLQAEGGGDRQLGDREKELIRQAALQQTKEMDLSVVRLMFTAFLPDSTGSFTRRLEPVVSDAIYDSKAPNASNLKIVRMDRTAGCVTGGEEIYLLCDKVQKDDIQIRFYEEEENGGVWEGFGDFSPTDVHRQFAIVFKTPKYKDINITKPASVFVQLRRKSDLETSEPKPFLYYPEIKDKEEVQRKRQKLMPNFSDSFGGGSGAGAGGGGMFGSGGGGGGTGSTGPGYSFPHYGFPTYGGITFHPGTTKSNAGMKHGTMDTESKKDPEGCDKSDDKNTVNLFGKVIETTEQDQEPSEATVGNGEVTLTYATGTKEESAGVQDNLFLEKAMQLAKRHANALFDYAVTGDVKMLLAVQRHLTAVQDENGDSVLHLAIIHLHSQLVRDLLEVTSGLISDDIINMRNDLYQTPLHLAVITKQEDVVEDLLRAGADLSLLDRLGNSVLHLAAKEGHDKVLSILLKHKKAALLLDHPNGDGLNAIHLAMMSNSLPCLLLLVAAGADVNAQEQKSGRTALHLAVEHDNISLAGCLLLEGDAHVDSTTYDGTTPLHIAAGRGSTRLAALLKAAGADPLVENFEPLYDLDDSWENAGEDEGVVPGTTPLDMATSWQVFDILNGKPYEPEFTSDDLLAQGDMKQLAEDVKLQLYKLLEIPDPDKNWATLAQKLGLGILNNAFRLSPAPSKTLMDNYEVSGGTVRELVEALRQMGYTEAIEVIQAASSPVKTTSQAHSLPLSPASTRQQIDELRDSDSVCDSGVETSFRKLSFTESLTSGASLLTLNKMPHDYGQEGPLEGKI

Take `CCCCCCOC(=O)c1ccccc1C(=O)OCCCCCC`: the compound was called inactive in [1], in assay [2], in assay [3], in assay [4], in assay [5] and in assay [6]. The outcome in [7] is “inactive”; in assay [8], “inactive”; in assay [9], “inactive”; in assay [10], “inactive”; with MYC, MYC (gene 4609) it was “inactive”; in assay [11] it was “inactive”. Moreover, the compound was called inactive in [12], in assay [13], in assay [14], in assay [15], in assay [17] and in [18]. Also, the AC50 in assay [16] was 87.6 nM (active).
As for `ClC1=C(Cl)[C@]2(Cl)[C@@H]3[C@@H]4C[C@@H]([C@H]5O[C@@H]45)[C@@H]3[C@@]1(Cl)C2(Cl)Cl`, the result in [1], in [2], in assay [4], in assay [5], in assay [6] and in assay [7] was inactive. The outcome in [8], in assay [9], in assay [10], in assay [11], in [12] and in assay [13] was inactive. Further, the compound was classed as inactive in assay [14] and in [18]. Also, the AC50 in [3] is 5.06 nM (active); in the assay with MYC, MYC (gene 4609), 9920 nM (active); in assay [15], 33.3 nM (active); in [16], 50000 nM (active); in assay [17] it was 9.05 nM (active).
On to `Cc1cc(O)ccc1Cl`, for which the compound was called inactive in [1], in assay [2], in [3], in assay [4], in assay [5] and in assay [6]. Besides, the outcome in assay [7] is “inactive”; in [8], “inactive”; in assay [9], “inactive”; in assay [10], “inactive”; with MYC, MYC (gene 4609), “inactive”; in assay [11], “inactive”. Further, the call in assay [12], in [13], in assay [14], in assay [15], in assay [16] and in assay [17] was inactive. The compound was called inactive in [18].
In the case of `CC(C)C(=O)OCC(C)(C)C(OC(=O)C(C)C)C(C)C` (stereo unspecified), the compound was classed as inactive in assay [1], in assay [2], in assay [3], in assay [4], in [5] and in assay [6]. Also, the outcome in [7] was “inactive”; in assay [8], “inactive”; in assay [9], “inactive”; in [10] it was “inactive”; with MYC, MYC (gene 4609) it was “inactive”; in assay [11] it was “inactive”. Besides, the compound was called inactive in assay [12], in assay [13], in [14], in [15], in assay [16] and in assay [17]. Also, the outcome in [18] was inactive.

By AC50 is commonly meant the concentration giving half of the maximal activity seen.

The values are drawn from PubChem BioAssay (EPA / NIEHS).
